Source: PubChem BioAssay AID1490 (National Center for Advancing Translational Sciences (NCATS), 2009)
Among all 310,000 compounds or so, about 11,000 (3.5%) were called active. Another 4% or so got no clear call; they are omitted. Calls come from the whole dose curve; as a rule, active = well fitted inhibition curve with a large enough effect; inconclusive = small, poorly fitted or top-dose-only effect, or another doubt; inactive = no such curve, though single readings can be large or run the other way. Many of the other results were omitted from the sample, so actives are more common in it than they were.

Each compound was assayed against 4'-phosphopantetheinyl transferase ffp (Bacillus subtilis) (UniProt Q9F4F7) (assay: qHTS Assay for Inhibitors of Bacillus subtilis Sfp phosphopantetheinyl transferase (PPTase)). Settings: Biochemical Sfp PPTase activity.
Procedure, shortened: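 Reaction rates are the 30-min fluorescence difference (ex 525, em 598 nm) in wells containing 15 nM Sfp, 5 uM rhodamine-CoA and 12.5 uM BHQ-2-YbbR at pH 7.6 with 10 mM MgCl2.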
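Note: the enzyme is Sfp with the accession as filed and its product quenches rhodamine fluorescence.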
Potency is the fitted concentration of half-maximal effect.
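Throughout, for largest response in the series, negative = inhibition: 0% = enzyme reaction without inhibitor and -100% = no enzyme wells.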

Row | Compound | largest response in the series, negative = inhibition | Potency
1 | COc1ccc(-c2cc(C(=O)N(C)Cc3ccccc3)c3ccccc3n2)cc1 | -16.8% (inactive) | –
2 | COC(=O)c1ccccc1SC1CC(=O)N(c2cccc(C)c2)C1=O (stereo not given) | -19.3% (inactive) | –
3 | COc1ccc(NC(=O)CCCN2C(=O)C(c3ccccc3)Oc3cccnc32)cc1 (stereo not given) | 1.64% (inactive) | –
4 | O=C(Nc1ccc(-n2cccn2)cc1)C1CCN(Cc2ccsc2)CC1 | -0.783% (inactive) | –
5 | COc1ccc(-c2nc3ccccc3c(=O)n2CCc2ccc(O)cc2)cc1 | -0.523% (inactive) | –
6 | CC(=O)OCC1OC(C#CCCCc2ccccc2)C=CC1OC(C)=O (stereo not given) | 17.9% (inactive) | –
7 | CCOC(=O)c1c(-c2ccccc2)csc1NC(=S)NC(=O)c1ccccc1 | -3.92% (inactive) | –
8 | CCOC(=O)C1=C(C)Nc2sc(C(=O)c3ccc(Br)cc3)c(N)c2C1c1ccc(C(=O)OC)cc1 (stereo not given) | 15.8% (inactive) | –
9 | Cc1nn2c(=O)cc(COC(=O)c3ccc(NC(=O)C(C)(C)C)cc3)nc2s1 | 18.9% (inactive) | –
10 | CSc1nnc(SCc2nc3sc(C(=O)O)c(C)c3c(=O)[nH]2)s1 | – | 12.6 µM (active)
11 | Cc1cc([N+](=O)[O-])c(N2CCC[C@@H]2C(=O)O)c([N+](=O)[O-])c1 | 0.854% (inactive) | –
12 | O=C(COc1ccc(Cl)cc1Cl)N/N=C/c1ccccn1 | -29.7% (inactive) | –
13 | Cc1c(CC(=O)N2CCN(C(=O)C3COc4ccccc4O3)CC2)c(=O)oc2c(O)c(O)ccc12 (stereo not given) | -23.7% (inactive) | –
14 | CCc1nn(CCCC(=O)Nc2ccc(C)c(C)c2)c(=O)c2cc3occc3n12 | 5.57% (inactive) | –
15 | Cc1ccc(CS(=O)(=O)c2ncc(Cl)c(C(=O)Nc3nnc(C)s3)n2)cc1 | -13.2% (inactive) | –
16 | CCOC(=O)C1(Cc2ccccc2C)CCCN(C(=O)CN2C(=O)CSC2=O)C1 (stereo not given) | 3.9% (inactive) | –
17 | CCCC(C(=O)NC1CCCC1)N(C(=O)Cn1nnc(-c2ccc(C)o2)n1)c1cccc(O)c1 (stereo not given) | -2.43% (inactive) | –
18 | CCc1cc(=O)oc2c(C)c(OCC(=O)NCCN3CCOCC3)ccc12 | 9.5% (inactive) | –
19 | COc1ccc(CCN2C(=O)CC(N3CCC(C(N)=O)CC3)C2=O)cc1OC (stereo not given) | – | 50.1 µM (active)
20 | CC(C)(C)OC(=O)CNC(=O)c1[nH]cnc1C(=O)N[C@@H](Cc1ccccc1)C(=O)OCc1ccccc1 | 19.7% (inactive) | –
21 | CC(=O)N1Cc2ccccc2CC1C(=O)O (stereo not given) | 6.16% (inactive) | –
22 | Cc1ccc(C2NC(C(=O)O)CS2)cc1 (stereo not given) | – | 70.8 µM (active)
23 | Fc1ccc(-c2ccc(-c3nn4c(-c5ccco5)nnc4s3)o2)cc1 | – | 17.8 µM (active)
24 | CC1CCN(CC(=O)Nc2nccs2)CC1 | 6.83% (inactive) | –

Row | Compound | largest response in the series, negative = inhibition | Potency
25 | CN(C)c1nc(Nc2ccc(Cl)c(Cl)c2)nc(N(C)C)n1 | 3.3% (inactive) | –
26 | Cn1c(-c2ccco2)nc2cc3ccccc3cc21 | – | 56.2 µM (active)
27 | Cc1ccccc1C(=O)N1CCN(c2ccc(NC(=O)c3cccs3)cc2)CC1 | 13.1% (inactive) | –
28 | CCOc1ccc(S(=O)(=O)NCCCn2ccnc2)cc1NC(C)=O | 13.6% (inactive) | –
29 | CCOC(=O)c1c(C)nn(-c2ncccc2NC(=O)CCC(=O)O)c1C | – | 89.1 µM (active)
30 | O=c1cc(CO)oc(C(Nc2cccc([N+](=O)[O-])c2)c2ccccn2)c1O (stereo not given) | – | 20 µM (active)
31 | CCCC[C@]12Cc3cc(OC)c(OC)cc3C(O1)C1=C(CC3(CCCCC3)OC1=O)O2 | -4.17% (inactive) | –
32 | O=C(Nc1ccnn1C1CCN(C/C=C/c2ccc(F)cc2)CC1)C1CCCC1 | -2.59% (inactive) | –
33 | CCOc1ccc(C(C(=O)NC2CCCC2)N(C(=O)c2snc(C(N)=O)c2N)C2CCCC2)cc1 (stereo not given) | 16.6% (inactive) | –
34 | Cc1nn(-c2ccccc2)c(Cl)c1/C=N/NC(=O)c1nn(C)cc1[N+](=O)[O-] | -3.09% (inactive) | –
35 | CCCOc1ccc(CNC(=O)C2CCN(c3nn4c(=O)cc(C)nc4s3)CC2)cc1 | 7.3% (inactive) | –
36 | O=C(O)CSc1nnc(-c2ccc3c(c2)OCO3)n1-c1ccccc1 | 30.8% (inactive) | –
37 | CCOC(=O)CCc1c(C)c(C#N)c2[nH]c3ccccc3n2c1=O | -12.3% (inactive) | –
38 | COCCNC(=S)N(CCc1c(C)[nH]c2ccc(C)cc12)Cc1cccnc1 | 5.81% (inactive) | –
39 | COc1ccc(OCc2n[nH]c(=S)n2N)cc1 | -87.4% (inactive) | –
40 | CC(CC(=O)Nc1ccc(F)cc1F)S(=O)(=O)c1ccc2c(c1)NC(=O)CO2 (stereo not given) | 0.768% (inactive) | –
41 | Cc1ccc2nc3c(cc(C(=O)NCCc4ccccc4)c(=N)n3CC3CCCO3)c(=O)n2c1 (stereo not given) | 21.3% (inactive) | –
42 | CCC(=O)Nc1sc(C(=O)N2CCCCC2)c(C)c1C#N | 8.83% (inactive) | –
43 | Cc1ccc(S(=O)(=O)/N=C(/Nc2ccccn2)c2ccc(Cl)cc2)cc1 | -17.5% (inactive) | –
44 | CC(C)[C@H](NC(=O)N1c2ccccc2NC(=O)[C@@H]1C(C)C)C(=O)N[C@H](C(=O)O)c1ccccc1 | 21% (inactive) | –
45 | Cc1ccc(C(=O)CSc2nnc(Cn3nnc4ccccc43)n2C)cc1 | 4% (inactive) | –
46 | CCOC(=O)c1c(NC(=O)CCC(=O)NCc2ccco2)sc2c1CCCC2 | -8.63% (inactive) | –
47 | CC(=O)N1C(=O)/C(=C2\SC(=S)N(NC(=O)c3ccc(O)cc3)C2=O)c2ccccc21 | – | 50.1 µM (active)
48 | COC(=O)C1=C(C)N=C2SC(C)C(=O)N2C1/C=C/c1ccccc1 (stereo not given) | 18.9% (inactive) | –

Row | Compound | largest response in the series, negative = inhibition | Potency
49 | Cc1ccc2c(=O)cc(C(=O)NCCc3ccc(S(N)(=O)=O)cc3)oc2c1C | 15.4% (inactive) | –
50 | CCOc1ccccc1NC(=O)Cn1ncc2ccc([N+](=O)[O-])cc21 | -5.95% (inactive) | –
51 | COc1ccccc1NC(=O)CSc1nc2sc(C)c(C)c2c(=O)n1Cc1ccco1 | – | 20 µM (active)
52 | COc1cccc(OC)c1C(=O)NC(=S)NCc1ccco1 | -3.61% (inactive) | –
53 | COC(=O)c1ccc2c(=O)n(CCN3CCOCC3)c(SCC(=O)Nc3cccc(OC)c3)nc2c1 | 0.982% (inactive) | –
54 | COc1ccc(CCNCc2c(-c3ccccc3)n(C)c3ccccc23)cc1 | – | 79.4 µM (active)
55 | Cc1nc2cc(C(F)(F)F)ccc2n1CCNc1nc(-c2cc(Cl)c(N)c(Cl)c2)cs1 | 9.07% (inactive) | –
56 | Cc1cc(-c2ccc(S(=O)(=O)N3CCN(c4cccc(C(F)(F)F)c4)CC3)s2)on1 | 8.41% (inactive) | –
57 | CC(=O)c1cccc(NC(=O)COc2ccc(S(=O)(=O)N3CCOCC3)cc2)c1 | 14.4% (inactive) | –
58 | O=C(N=C1SC2CS(=O)(=O)CC2N1c1cc(Cl)ccc1Cl)C1CC1 (stereo not given) | 8.66% (inactive) | –
59 | Cc1ccccc1NC(=S)NC(=O)Cc1ccc(Cl)cc1 | 1.33% (inactive) | –
60 | c1ccc(-c2cc(-c3ccccc3)[nH]n2)cc1 | 4.07% (inactive) | –
61 | FC(F)Oc1ccc(NC(=S)NCc2ccco2)cc1Cl | -3.21% (inactive) | –
62 | O=C(Nc1ccc(Cl)cc1)c1cccc(OC(=S)N2CCOCC2)c1 | 5.61% (inactive) | –
63 | CCOC(=O)Cn1c(=O)n(Cc2ccc(OC)cc2)c(=O)c2cccnc21 | 13% (inactive) | –
64 | CC(C)c1cnc(NC(=O)Cc2ccccc2)s1 | 26.8% (inactive) | –
65 | C=CCN1CCN(C(=O)CCCc2ccccc2)CC1 | 13.4% (inactive) | –
66 | CN(C)c1ccc(NC(=O)CN2C3CCCC2CC(NC(=O)c2ccccc2)C3)cc1 (stereo not given) | -10% (inactive) | –
67 | O/N=C(\C[n+]1ccccc1)c1ccc(Br)cc1 | -2.63% (inactive) | –
68 | Cc1ccc(-c2ccc(=O)n(Cc3ccc(F)cc3Cl)n2)cc1 | -21.9% (inactive) | –
69 | O=C(Cn1cnc2ccccc21)N/N=C/c1ccco1 | 15.1% (inactive) | –
70 | CC(C)CCNc1nc(N2CCCC2)c2c(c1C#N)CCN(C)C2 | – | 70.8 µM (active)
71 | CC1CCN(C(=O)C2CCN(S(=O)(=O)N3CCC4(CC3)OCCO4)CC2)CC1 | 17.9% (inactive) | –
72 | COc1cccc(C(=O)NC(=O)Nc2nc(C)cc(C(F)(F)F)n2)c1 | 14.9% (inactive) | –

Row | Compound | largest response in the series, negative = inhibition | Potency
73 | O=c1cc(O)nc(SCc2ccccc2Cl)[nH]1 | -17.3% (inactive) | –
74 | Cc1ccc(N/C=C/C(=O)c2ccccc2)cc1C | -6.7% (inactive) | –
75 | Cc1noc(C)c1/C=N/Nc1ccc2ccccc2n1 | 25.3% (inactive) | –
76 | O=c1nc2s/c(=C\c3ccco3)c(=O)n2nc1Cc1ccccc1 | – | 28.2 µM (active)
77 | CCC(c1nnnn1C1CCCC1)N1CCN(C(=O)c2ccco2)CC1 (stereo not given) | 6.92% (inactive) | –
78 | COc1ccc(-c2cc(C(=O)NC(Cc3c[nH]c4ccccc34)C(=O)O)c(C)o2)cc1OC (stereo not given) | – | 35.5 µM (active)
79 | O=C1OC(/C=C/c2ccccc2)=NC/1=C/c1ccco1 | 12.2% (inactive) | –
80 | COc1c(O)cc2oc(-c3ccc(O)c(O)c3)cc(=O)c2c1O | – | 50.1 µM (active)
81 | O=C1CSC(=S)N1c1ccc(O)cc1 | -9.51% (inactive) | –
82 | CSc1c(SCc2ccccc2)cnn(Cc2ccccc2)c1=O | – | 44.7 µM (active)
83 | CCc1c(C)sc(NC(=O)c2ccc(Br)o2)c1C(=O)OC | -4.91% (inactive) | –
84 | COc1ccc(C(C)NC(=O)C23CC4CC(CC(C4)C2)C3)cc1 (stereo not given) | 5.95% (inactive) | –
85 | C/[N+]([O-])=C\c1ccc([N+](=O)[O-])o1 | 10% (inactive) | –
86 | O=c1[nH]c(=O)c2nc3ccccc3nc2[nH]1 | 8.31% (inactive) | –
87 | COc1cc(Cl)c(C)cc1NC(=O)CSc1nnc(-c2cccnc2)n1Cc1ccco1 | -18.1% (inactive) | –
88 | CC(C)Cn1cnc2c1c(=O)n(CC(=O)NN)c(=O)n2Cc1ccccc1 | 10.8% (inactive) | –
89 | CN(Cc1ccccc1)Cc1ccccc1F | – | 50.1 µM (active)
90 | COC(=O)C(C(=O)OC)[C@@H]1CCCC(=O)C1 | -0.107% (inactive) | –
91 | CN(C)S(=O)(=O)c1ccc(C(=O)NCCN=C2NS(=O)(=O)c3ccccc32)cc1 | 2.12% (inactive) | –
92 | COc1ccc(-c2nc(SCC(=O)N3CCCC3)n[nH]2)cc1 | 14.1% (inactive) | –
93 | CCOC(=O)c1c(NC(=O)C2(C)Cc3ccccc3C(=O)O2)sc2c1CCCC2 (stereo not given) | – | 35.5 µM (active)
94 | CCN1CCN(C(c2cccnc2)c2cc(Cl)c3cccnc3c2O)CC1 (stereo not given) | – | 39.8 µM (active)
95 | Cc1cccc(C)c1OCC(=O)NC(Cc1c[nH]c2ccccc12)C(=O)O (stereo not given) | 12.2% (inactive) | –
